Source: PubChem BioAssay
Compounds with a hit are over-represented: about 2.6% of the library has one in this group of screens.
PRMT1 FP inh – blocks human protein arginine methyltransferase 1 | recombinant PRMT1, activity-based probe fluorescence polarization | inhibition, % at 2.79 µM | 370,000 tested, 1.3% active;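 active = inhibition above about 21% made by adding two undisclosed values, limit read from the data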
NOD2 RIPK2 PPI – inhibitors of human NOD2-RIPK2 interaction. inhibition, % at 4.98 µM. 360,000 tested, 0.38% active. CHO BLA complementation NOD2-RIPK2, CCF4 ratio. O43353; in the data active = inhibition above about 21%;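 also: 0% = vehicle only and 100% = reference blocker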
Target sequence (O43353 whole entry, looked up): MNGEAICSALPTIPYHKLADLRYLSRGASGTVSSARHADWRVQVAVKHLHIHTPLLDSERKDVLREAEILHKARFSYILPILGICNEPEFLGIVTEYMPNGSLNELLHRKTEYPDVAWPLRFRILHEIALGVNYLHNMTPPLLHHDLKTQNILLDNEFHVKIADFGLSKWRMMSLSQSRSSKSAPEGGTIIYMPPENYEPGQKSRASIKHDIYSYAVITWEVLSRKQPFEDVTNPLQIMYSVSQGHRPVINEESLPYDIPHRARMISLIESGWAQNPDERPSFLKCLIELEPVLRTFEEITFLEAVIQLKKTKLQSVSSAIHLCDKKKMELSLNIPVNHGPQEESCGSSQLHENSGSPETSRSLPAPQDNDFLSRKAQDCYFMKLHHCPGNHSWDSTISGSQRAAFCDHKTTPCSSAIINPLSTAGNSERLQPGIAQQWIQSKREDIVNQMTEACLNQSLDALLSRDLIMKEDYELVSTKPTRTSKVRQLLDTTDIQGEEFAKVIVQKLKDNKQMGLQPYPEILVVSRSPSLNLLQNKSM
TLR4-MyD88 BLA – inhibitors of human TLR4-MyD88 binding | O00206+Q99836 | HeLa CL3-4 TLR4/MyD88 BLA complementation, FRET ratio | inhibition, % at 8.4 µM | 200,000 tested, 0.18% active | AID 861; in the data active = inhibition above about 25%;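 also: 0% = vehicle and 100% = reference inhibitor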
TLR9-MyD88 block – blocks human TLR9 binding to MyD88 | 340,000 tested, 0.21% active | inhibition, % at 4.98 µM | Q9NR96+Q99836 | CHO BLA complementation TLR9-MyD88, CCF4 FRET ratio;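 active = inhibition above the mean over all tested compounds plus 3 SD, cut at about 21% in these data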;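 also: 0% = DMSO only wells and 100% = clavulanate BLA inhibitor control wells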
ABHD5-PLIN5 inh – blocks binding of human ABHD5 to perilipin-5; inhibition, % at 4 µM; Split G. princeps luciferase complementation, luminescence, 4 h; 360,000 tested, 0.78% active; Q00G26+Q8WTS1;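 active = inhibition above the mean inhibition across every tested compound plus 3 SD, cut at about 22% in these data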;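 also: 0% = DMSO only wells and the 100% control is not disclosed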
Granule exo inh – blocks lytic granule exocytosis | TALL-104 LAMP-1 surface exposure, flow cytometry; cells stimulated with thapsigargin and PMA | inhibition, % at 10 µM | 360,000 tested, 0.66% active | AID 651702;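 active = inhibition above about 55%, limit read from the data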
TLR9-MyD88 conf – confirmation of human TLR9-MyD88 binding inhibitors; 680 tested, 51% active; inhibition, % at 4.98 µM; CHO TLR9/MyD88 BLA complementation, CCF4 FRET ratio; shares compounds with TLR9-MyD88 block;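 active = mean inhibition across three repeats above about 21% taken from the earlier screen, limit read from the data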;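 also: blue over green emission ratio reports constitutive TLR9 MyD88 association via BLA complementation; 0% = DMSO vehicle wells and 100% = clavulanate BLA inhibitor wells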
BLA counter-1 – non-selective beta-lactamase inhibitors in TLR9-MyD88 counter-screen | AID 540251 | 680 tested, 7% active | shares compounds with TLR9-MyD88 block | CHO-BLA cells, CCF4 FRET ratio, BLA reporter | inhibition, % at 4.98 µM;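 active = mean inhibition above a 50% cutoff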;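 also: counterscreen of TLR9-MyD88 hits on CMV-driven BLA in CHO-K1 cells; 0% = DMSO alone and 100% = clavulanate blocking BLA; higher means less blue over green ratio so more BLA blockade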
TLR9 CHO tox – CHO cell toxicity counter-screen for TLR9-MyD88 inhibitors. shares compounds with TLR9-MyD88 block. TLR9-MyD88 CHO cells cytotoxicity, luminescence. inhibition, % at 4.98 µM. 680 tested, 39% active. AID 588336; in the data active = inhibition above about 11%
ABHD5 PLIN5 conf – confirmation of human ABHD5-PLIN5 interaction inhibitors; shares compounds with ABHD5-PLIN5 inh; biochemical ABHD5-PLIN5 interaction, luminescence; inhibition, % at 4 µM; 2,200 tested, 67% active; in the data active = inhibition above about 23%;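 also: 0% = DMSO vehicle wells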
HNF4 counter – counter-screen for ABHD5-PLIN5 inhibitors: HNF4 split-luciferase | AID 651674 | HNF4 dimerization, luminescence, biochemical | 2,200 tested, 77% active | inhibition, % at 4 µM | shares compounds with ABHD5-PLIN5 inh;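 active = mean inhibition across replicate wells exceeding the computed hit threshold, cut at about 13% in these data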;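 also: light from luciferase halves that rejoin when HNF4 fusion proteins dimerize; 0% = DMSO only wells and the 100% control is not given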
NOD2-RIPK2 conf – confirmation of human NOD2-RIPK2 interaction inhibitors. shares compounds with NOD2 RIPK2 PPI. CHO cells, NOD2-RIPK2 BLA complementation, CCF4 FRET. inhibition, % at 4.98 µM. 1,200 tested, 70% active;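 active = mean inhibition across replicates above a set limit taken from the earlier primary screen, cut at about 21% in these data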;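 also: 0% = DMSO-only wells and the high end = clavulanate BLA-blocked wells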
BLA counter-2 – NOD2-RIPK2 counterscreen BLA reporter activity; shares compounds with NOD2 RIPK2 PPI; CHO BLA reporter, CCF4 FRET ratio; inhibition, % at 4.98 µM; 1,200 tested, 57% active;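 active = mean inhibition above the low-control mean inhibition plus three low-control SD, cut at about 11% in these data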;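 also: 0% = DMSO only wells and 100% = clavulanate high control wells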
Exocytosis CP01 – lytic granule exocytosis inhibition; shares compounds with Granule exo inh; TALL-104 cells, LAMP-1 externalization, flow cytometry; stimulated with PMA plus thapsigargin; inhibition, % at 10 µM; 1,500 tested, 11% active; in the data active = inhibition above about 60%;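 also: 0% = stimulated vehicle wells and 100% = unstimulated wells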
* marks the source's active call; other numbers are inactive results.

CC1=C(c2ccccc2)C(=O)C(C)(C)CC1=O was read as PRMT1 FP inh -1.
`O=C1C=CC2(C=C1)O[C@H](Cc1ccccc1)[C@@H](Cc1ccccc1)O2` gave PRMT1 FP inh 51*, NOD2 RIPK2 PPI 89*, TLR9-MyD88 block 26*, ABHD5-PLIN5 inh 98*, Granule exo inh 98*, TLR9-MyD88 conf 39*, BLA counter-1 26, TLR9 CHO tox 99*, ABHD5 PLIN5 conf 103*, HNF4 counter 109*, NOD2-RIPK2 conf 91* and BLA counter-2 29*.
Screening Oc1c(Cl)cc(Cl)cc1/C=N/NC(=S)NC1CC2C=CC1C2 (configuration not stated) returned PRMT1 FP inh 0, NOD2 RIPK2 PPI 49*, TLR9-MyD88 block 24*, ABHD5-PLIN5 inh -8, Granule exo inh -8, TLR9-MyD88 conf 24*, BLA counter-1 28, TLR9 CHO tox 17*, NOD2-RIPK2 conf 43* and BLA counter-2 62*.
For Cc1noc2ncnc(Sc3c(Cl)cccc3Cl)c12 the results were PRMT1 FP inh -1, NOD2 RIPK2 PPI 37*, TLR4-MyD88 BLA 10, TLR9-MyD88 block 23*, ABHD5-PLIN5 inh 5, Granule exo inh 4, TLR9-MyD88 conf 22*, BLA counter-1 6, TLR9 CHO tox 8, NOD2-RIPK2 conf 34* and BLA counter-2 -13.
Screening Cn1nc(C(F)(F)F)c2cc(C(=O)Nc3ccc(F)cc3)sc21 returned PRMT1 FP inh -2, NOD2 RIPK2 PPI -9, TLR9-MyD88 block 3, ABHD5-PLIN5 inh 2 and Granule exo inh 12.
Screening CC(=O)Oc1c(-c2ccc(Br)o2)oc2ccccc2c1=O returned PRMT1 FP inh 3, NOD2 RIPK2 PPI 25*, TLR9-MyD88 block 27*, ABHD5-PLIN5 inh -4, Granule exo inh 4, TLR9-MyD88 conf 17, BLA counter-1 16, TLR9 CHO tox -2, NOD2-RIPK2 conf 35* and BLA counter-2 34*.
`Cc1cc(NC(=O)c2ccc(Cn3nc(C)c(Br)c3C)o2)no1` gave PRMT1 FP inh 0, NOD2 RIPK2 PPI 2, TLR4-MyD88 BLA 2, TLR9-MyD88 block -7, ABHD5-PLIN5 inh -3 and Granule exo inh -4.
`O=C(CN(C(=O)CNC(=O)c1ccco1)c1ccccc1F)NC1CCCCC1` gave PRMT1 FP inh 2, NOD2 RIPK2 PPI -2, TLR9-MyD88 block -11, ABHD5-PLIN5 inh 12 and Granule exo inh -8.
`C[C@@H]1COc2cc(N3CCCC3)ccc2S(=O)(=O)N1` gave PRMT1 FP inh 0.
Screening CN(Cc1ccco1)C(=O)[C@@H](Cc1ccccc1)NC(=O)[C@H]1O[C@@H](n2ccc(=O)[nH]c2=O)[C@H](O)[C@@H]1O returned PRMT1 FP inh -5.
`CC(Oc1ccc(Br)cc1)C(=O)N1CCN(c2ccccn2)CC1` (configuration not stated) gave PRMT1 FP inh -2, NOD2 RIPK2 PPI -7, TLR9-MyD88 block 5, ABHD5-PLIN5 inh -3 and Granule exo inh 4.
For O=c1[nH]c(=S)[nH]c2c1C(c1ccc(F)cc1)OC(CCc1ccccc1)C2 (configuration not stated) the results were PRMT1 FP inh -4, NOD2 RIPK2 PPI 2, ABHD5-PLIN5 inh -11 and Granule exo inh -3.
OCCN1CCN(CC(O)COc2ccc(C34CC5CC(CC(C5)C3)C4)cc2)CC1 (configuration not stated) was read as PRMT1 FP inh -1, NOD2 RIPK2 PPI 5, TLR4-MyD88 BLA -4, TLR9-MyD88 block 22*, ABHD5-PLIN5 inh 36*, Granule exo inh 72*, TLR9-MyD88 conf 5, BLA counter-1 5, TLR9 CHO tox 40*, ABHD5 PLIN5 conf 15, HNF4 counter 5 and Exocytosis CP01 79*.
For O=C1C(SCCO)=C(SCCO)C(=O)c2ccccc21 the results were PRMT1 FP inh 98*, NOD2 RIPK2 PPI 84*, TLR9-MyD88 block 64*, ABHD5-PLIN5 inh 97*, Granule exo inh 97*, TLR9-MyD88 conf 84*, BLA counter-1 17, TLR9 CHO tox 99*, ABHD5 PLIN5 conf 104*, HNF4 counter 111*, NOD2-RIPK2 conf 92* and BLA counter-2 34*.
Screening COc1cccc(CN2C(=O)c3cccc(N)c3C2=O)c1 returned PRMT1 FP inh 3, NOD2 RIPK2 PPI 36*, TLR4-MyD88 BLA 23, TLR9-MyD88 block 28*, ABHD5-PLIN5 inh -3, Granule exo inh -2, TLR9-MyD88 conf 11, BLA counter-1 17, TLR9 CHO tox -2, NOD2-RIPK2 conf 38* and BLA counter-2 47*.
`Oc1ccc(/C=C/c2ccc3cccc(O)c3n2)cc1Br` gave PRMT1 FP inh -1, NOD2 RIPK2 PPI 27*, TLR9-MyD88 block 27*, ABHD5-PLIN5 inh 4, Granule exo inh 3, TLR9-MyD88 conf 10, BLA counter-1 14, TLR9 CHO tox 2, NOD2-RIPK2 conf 39* and BLA counter-2 47*.
`CCOc1ccc(C2C=C(c3ccc(C)cc3)Nc3nnnn32)cc1` (configuration not stated) gave PRMT1 FP inh 3, NOD2 RIPK2 PPI 45*, TLR4-MyD88 BLA 3, TLR9-MyD88 block 62*, ABHD5-PLIN5 inh -2, Granule exo inh -3, TLR9-MyD88 conf -1, BLA counter-1 -3, TLR9 CHO tox 2, NOD2-RIPK2 conf -4 and BLA counter-2 0.
